Structures are written as SMILES. About 79,000 compounds went through this panel and 15% of them were active in at least one assay; those are over-represented in the sample as a whole. Active and inactive are the calls of the source. Rule as the data show it: active = growth inhibition above about 70%; inactive = the rest.

In PubChem BioAssay (NCI) one finds growth inhibition data, which are given here for 16 compounds.

This test can be described thus: NCI Yeast Anticancer Drug Screen. Data for the bub3 strain (AID 167). As to conditions: S. cerevisiae bub3 mutant strain, at 50.0 µM, stronger effect = higher value. A digest of the protocol: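 Growth of a checkpoint-deficient yeast mutant is measured after compound exposure. Values represent inhibition relative to vehicle.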
Turning to `Nc1ncc2[nH]c(I)nc2n1`, the growth inhibition is 40.2% (inactive).
Under `CCC1(c2ccccc2)CCCC/C1=N/NC(N)=O` (stereo unspecified) stands -6.05% (inactive).
In the case of `CC(=N/NC(=S)NCCN1CCCC1)/C(C)=N\NC(=S)NCCN1CCCC1`, the growth inhibition was 12.7% (inactive).
For the compound `O=C(NN1C(=O)c2cccc3cccc(c23)C1=O)NN1C(=O)c2cccc3cccc(c23)C1=O`, the growth inhibition is 99.2% (active).
Under `Cc1c(COC(=O)NC(C)C)c(COC(=O)NC(C)C)c2n1CS(=O)(=O)C2` stands -5.7% (inactive).
The result for `CC1(C(=O)O)CCCC2(C)c3ccc(O)cc3CCC12` (stereo unspecified) reads 61.1% (inactive).
The result for `C1CCc2[nH]nc(-c3n[nH]c4c3CCCCC4)c2CC1` reads 12.3% (inactive); that for `CN(C)CCN1C(=O)c2c(c3cccn3c3c2cnn3-c2ccccc2)C1=O`, 4.9% (inactive); that for `N#CC1=CCc2ccccc2N1C(=O)Oc1ccccc1`, 64.6% (inactive).
Take `O=C(NNc1nc(N2CCOCC2)nc(N2CCOCC2)n1)c1ccccc1`: the growth inhibition was -5.05% (inactive).
Take `CC(=O)OCc1ccc(C)cc1`: the growth inhibition is -14.9% (inactive).
As to `Cn1cnc([N+](=O)[O-])c1Sc1ccncc1S(N)(=O)=O`, the growth inhibition was 6.5% (inactive).
`CCN(CC)CCCNC(Cc1ccccc1)c1ccc(OC)cc1` (stereo unspecified): the growth inhibition is -17.6% (inactive).
As for `C=C1CCc2ccccc2C1=O`, the growth inhibition was 7.15% (inactive).
Consider `O=S(Nc1ccc(Cl)cc1)c1ccccc1` (stereo unspecified), for which the growth inhibition was 18.1% (inactive).
The result for `O=C1C(O)=C(Cl)C(=O)C(OC2=C(Cl)C(=O)C(OC3=C(Cl)C(=O)C(OC4=C(Cl)C(=O)C(Cl)=C(Cl)C4=O)=C(Cl)C3=O)=C(Cl)C2=O)=C1Cl` reads -2.35% (inactive).
